From PubChem BioAssay
CHX counter = affects cycloheximide protein synthesis inhibition readout, counter-screen; cell reporter, cycloheximide protein synthesis inhibition counterscreen; actives 12% (n = 300,000); max response, %; in the data active = max response mostly above about 13%, no sharp cut-off; inactive = mostly below about 14%; also: read at 38.3 µM for the half of the compounds with a filed dose
Pf growth 48h = inhibits P. falciparum growth in the first generation, 48 h; actives 5.9% (n = 310,000); AID 504832; P. falciparum luciferase growth in erythrocytes, 48 h; Potency, µM (top dose mostly 28.7 µM), actives largely listed as inhibitors
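Firefly luciferase activity from engineered P. falciparum reports growth; inhibitors lower the luminescent signal. Cultures contained 2% hematocrit erythrocytes at 0.1% final parasitemia.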
Shiga inhibitor = blocks Shiga toxin action in Vero cells; Vero cells, Shiga toxin protein synthesis inhibition reporter; inhibition, % at 38.7 µM; actives 9.2% (n = 290,000); in the data active = inhibition mostly above about 28%, no sharp cut-off; inactive = mostly below about 43%
Pf growth 96h = inhibits malaria parasite growth, 96 h. P. falciparum luciferase reporter growth, 96 h. Potency, µM (titrated, usually from 28.7 µM), actives largely listed as inhibitors. actives 6.9% (n = 320,000)
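Infected RBCs, 2% Hct / 0.05% parasitemia final; luciferase-reporter P. falciparum; cpd 96 h, 37 C, 5% CO2; luciferase detection reagent; luminescence.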
Hits are given with their value; - = inactive; ? = inconclusive; . = not tested or not shown. Compounds with a hit are over-represented: about 21% of the library has one in this group of screens. Unless noted, calls follow the shape of the dose curve; as a rule, active = well fitted inhibition curve with a large enough effect; inconclusive = small, poorly fitted or top-dose-only effect, or another doubt; inactive = no such curve, though single readings can be large or run the other way.

SMILES	CHX counter	Pf growth 48h	Shiga inhibitor	Pf growth 96h
Brc1cnc2nc(SCc3nc4ccccc4[nH]3)[nH]c2c1	-	?	-	-
CCN(CC)CCCNC(=O)c1cn(CC)c2cc(N3CCN(C(=O)c4ccco4)CC3)c(F)cc2c1=O	-	7.4µM	-	?
Cc1cccc(C(=O)Nc2sc(C)c(-c3ccccc3)c2C#N)c1	41	-	59	-
COc1cc(NC(=O)CSc2nc3[nH]ncc3c(=O)n2-c2ccccc2C)cc(OC)c1OC	-	10µM	-	-
COc1ccc(S(=O)(=O)N(C)CC(=O)Nc2cccc(C(C)=O)c2)cc1Cl	-	.	-	?
CCN(c1cc(C)cc(C)c1)S(=O)(=O)c1nnc(NC(=O)c2ccco2)s1	-	-	-	12µM
O=C(COc1cccc(NC(=O)c2ccccc2)c1)c1ccccc1	-	-	-	-
O=C(NCCOc1ccccc1F)c1cc(F)c(F)cc1Cl	36	-	86	-
CC(NS(=O)(=O)c1cccc(C(=O)NCc2ccncc2)c1)c1ccccc1 (configuration not stated)	.	-	.	-
COc1cccc(/C=C/c2nc3c(cnn3-c3ccccc3)c(=O)[nH]2)c1	15	-	-	-
COc1ccc(CC(=O)Nc2nc(-c3cc(OC)ccc3OC)cs2)cc1	-	-	-	?
Cc1c(NCc2ccccc2O)c(=O)n(-c2ccccc2)n1C	-	-	-	-
O=C(OCC(=O)c1ccc(Cl)s1)c1cnccn1	-	-	-	-
CCOC(=O)N1CCC(NC(=O)CC2C(=O)NCCN2Cc2cccc(F)c2F)CC1 (configuration not stated)	-	-	-	?
COc1ccccc1-c1noc(CCC(=O)NC2CCCCC2)n1	-	-	-	-
CCS(=O)(=O)N1N=C(c2cccc(NS(C)(=O)=O)c2)CC1c1ccc(C)cc1 (configuration not stated)	28	-	-	-
Cc1ccc2c(CSc3nnc(N)s3)cc(=O)oc2c1	32.0	-	59.5	.
c1ccc(Cn2c(-c3ccco3)nc3nc4ccccc4nc32)cc1	28	-	-	-
Cn1cccc1/C=N/NC(=O)c1sc2ccccc2c1Cl	40.4	-	-	-
COc1cccc(CN2CCC(C(=O)N3CCC(C)CC3)CC2)c1	-	-	-	-
CC(=Nc1ccccc1O)c1sc2ccccc2c1O	32.6	?	67.4	14.7µM
CCOC(=O)/C=C/C(=O)OCC(=O)Nc1cccc(Cl)c1Cl	-	-	-	-
CCN1CCN(c2ccc(NC(=O)c3ccc([N+](=O)[O-])o3)cc2Cl)CC1	23	?	-	?
C/C(=N/NC(=O)c1ccc(Br)o1)c1cccs1	50.3	-	123.2	?
CCCCn1nnc(NC(=S)NC(=O)c2ccc(-c3cccc(Cl)c3Cl)o2)n1	-	-	-	-
SMILES	CHX counter	Pf growth 48h	Shiga inhibitor	Pf growth 96h
COc1ccc(CN(CCc2ccccc2)Cc2ccccc2)cc1OC	-	8.3µM	-	?
O=C1C[C@H]2CCCCC(=O)N3CC[C@@H](C1)[C@@H]23	-	.	-	.
CC(C)C[C@@H](CSc1ccccc1)N1CCN(CC(C)C)CCC1=O	35	?	47	?
Cc1cccc(OCCCC(=O)NCCc2ccccc2)c1	-	-	-	-
CN(CC(=O)NCCc1ccc(F)cc1)Cc1cccs1	28.3	-	-	-
Cc1ccc(N2CC(C(=O)Nc3c4c(nn3C(C)(C)C)CS(=O)(=O)C4)CC2=O)cc1 (configuration not stated)	-	-	-	-
CCCCCOc1ccc(/C=C/c2c([N+](=O)[O-])c(=O)n(C)c(=O)n2C)cc1	-	11.7µM	-	?
CC(=O)N/C(N)=N/c1nc2cc([N+](=O)[O-])ccc2o1	27	-	-	-
COc1ccc(CCNC(=O)c2cc3sc(Cl)cc3n2C)cc1OC	-	-	-	9.3µM
COC(=O)[C@@]12CCCN1[C@H](c1ccc(-c3ccccc3)cc1)[C@H]1C(=O)N(C)C(=O)[C@H]12	.	10µM	.	?
CCCCN1C(=S)SC(C)(C)C1/[N+]([O-])=C/c1ccc(S(=O)(=O)NC)cc1 (configuration not stated)	-	-	-	?
O=C(NC(=S)Nc1ccc(F)cc1)c1ccc2c(c1)OCCO2	70	-	101	?
CC1CC(=O)c2cnc(Nc3ccccc3)nc2C1 (configuration not stated)	48	-	-	.
Cc1nc2oc3c(=O)[nH]cnc3c2c2c1COC(C)(C)C2	-	?	-	?
CC(=O)c1cn(CC(=O)Nc2ccccc2Cl)c2ccccc12	-	-	.	-
CCOc1ccc2oc(C(=O)OC(C(=O)NC(N)=O)C(C)C)c(C)c2c1 (configuration not stated)	-	-	-	-
CCOc1ccc(CNC(=O)c2nnc(CS(=O)(=O)c3ccccc3)o2)cc1OC	-	4.7µM	-	?
O=C(Nc1ccccc1-c1ccccc1)c1ccco1	-	-	-	1.3µM
COc1cc(OC)cc(-c2nnc3n2N=C(c2ccc(OC)c(OC)c2)CS3)c1	-	.	-	.
CN(c1ccccc1)S(=O)(=O)c1cccc(NC(=O)COc2cccc([N+](=O)[O-])c2)c1	.	13µM	.	-
Cc1cc(C)c(S(=O)(=O)Nc2nnc(C3CCCCC3)s2)c(C)c1	-	-	-	-
N/C(=N\OC(=O)CCC1CCCC1)c1ccc(Br)cc1	-	?	-	?
CC(=Nc1cccc(C)c1)c1sc2ccccc2c1O	45.2	-	108.6	-
c1csc(CNc2ncnc3nc[nH]c23)c1	16	-	-	?
COc1ccc(CN2CCN(C(=O)C3CCC(CNS(=O)(=O)c4ccccc4)CC3)CC2)c(OC)c1OC (configuration not stated)	-	?	-	?
SMILES	CHX counter	Pf growth 48h	Shiga inhibitor	Pf growth 96h
Cc1ccccc1C(=O)N1N=C(c2ccc(NS(C)(=O)=O)cc2)CC1c1cccs1 (configuration not stated)	-	?	-	1.7µM
O=C(CSc1nc2ccccc2s1)Nc1ccc(Cl)c(S(=O)(=O)N2CCOCC2)c1	-	?	-	4.7µM
O=C(CCCSc1nc2ccccc2s1)NCc1ccc2c(c1)OCO2	17	-	-	-
COc1ccccc1C(=O)NNC(=S)NC(=O)c1sc2ccccc2c1Cl	-	-	-	?
COc1ccc(Nc2ccnc(Nc3ccc(OC)cc3)n2)cc1	37	?	72	?
O=C(NC1(Cc2ccccc2)CCN(CCc2cccs2)C1=O)c1ccccc1 (configuration not stated)	.	-	.	?
Cc1c(C(N)=O)sc2ncn(CC(=O)NCCc3ccccc3)c(=O)c12	-	-	-	?
CCN1CCS/C1=C/C=C/C1=[N+](CC)CCS1	-	0.74µM	-	0.66µM
Cc1ccccc1NC(=O)C12CC3CCC1(C)C3(C)CO2 (configuration not stated)	-	-	-	-
Cc1ccccc1OCC(=O)N1CCN(C(=O)COc2ccccc2C)CC1	-	-	-	-
